Experimental data taken from PubChem BioAssay AID488969 (Vanderbilt High Throughput Screening Facility, 2010).
In all, about 110,000 compounds were measured (“z-score”: median about -0.1, highest 2% from about 2 on). This is one part of a sample in which the highest values are shown more often than they occur. Active and inactive are the calls of the source.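 Rule for the calls: active = z-score in the third read window above 3 or below -3; inactive = the rest.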

biological target: Metabotropic glutamate receptor 8 (Rattus norvegicus) (UniProt P70579); experiment: mGluR8 Gi/Go-coupled signaling modulation – cell-based, rat, thallium flux, HTS, primary screen (AID 488969); conditions: HEK293 rat mGluR8, GIRK (G protein-gated inwardly rectifying potassium channel) thallium flux, FluoZin2; at 10 µM; stronger effect = higher value; submaximal glutamate (EC20) added with thallium
Sequence (P70579 whole entry, looked up): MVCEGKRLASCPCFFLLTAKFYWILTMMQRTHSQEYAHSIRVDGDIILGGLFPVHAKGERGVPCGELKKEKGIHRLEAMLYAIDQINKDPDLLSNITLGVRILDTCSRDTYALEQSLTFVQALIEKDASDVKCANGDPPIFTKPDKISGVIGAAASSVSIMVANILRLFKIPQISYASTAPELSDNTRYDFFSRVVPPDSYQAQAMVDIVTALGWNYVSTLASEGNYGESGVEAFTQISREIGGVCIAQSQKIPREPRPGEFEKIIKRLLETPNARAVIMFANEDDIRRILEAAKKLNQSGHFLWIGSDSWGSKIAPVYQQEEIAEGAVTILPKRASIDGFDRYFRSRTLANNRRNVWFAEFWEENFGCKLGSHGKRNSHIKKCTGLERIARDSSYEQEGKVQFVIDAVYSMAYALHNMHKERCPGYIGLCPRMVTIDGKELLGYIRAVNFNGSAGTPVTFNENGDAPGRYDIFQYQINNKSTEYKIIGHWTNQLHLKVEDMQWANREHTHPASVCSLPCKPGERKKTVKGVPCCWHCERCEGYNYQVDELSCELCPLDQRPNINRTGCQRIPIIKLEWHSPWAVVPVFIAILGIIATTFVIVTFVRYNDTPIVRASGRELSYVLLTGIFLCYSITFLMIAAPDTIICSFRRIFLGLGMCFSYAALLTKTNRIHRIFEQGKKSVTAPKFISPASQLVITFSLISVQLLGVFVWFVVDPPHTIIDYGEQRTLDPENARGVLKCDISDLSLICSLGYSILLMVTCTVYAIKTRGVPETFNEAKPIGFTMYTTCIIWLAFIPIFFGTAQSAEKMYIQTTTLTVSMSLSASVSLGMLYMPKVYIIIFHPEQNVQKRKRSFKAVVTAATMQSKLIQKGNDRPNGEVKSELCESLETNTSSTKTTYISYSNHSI

SMILES	z-score
CC(NS(=O)(=O)c1ccccc1)C(=O)Nc1ccc(S(N)(=O)=O)cc1 (configuration not stated)	0.246
CC1CCCC(NC(=S)Nc2ccc(SC(F)F)cc2)C1C (configuration not stated)	4.36 (active)
Cc1cc([N+](=O)[O-])ccc1NC(=S)NC(=O)C(c1ccccc1)c1ccccc1	0.175
O=C(NC(=S)NNC(=O)c1ccccc1O)c1ccco1	0.576
CCCOC(=O)c1ccc(NS(=O)(=O)c2cccs2)cc1	0.0163
O=C(c1cc(-c2ccc(Cl)cc2Cl)on1)N1CCOCC1	-0.321
CC(=O)N1CCN(S(=O)(=O)c2cccc(C(=O)NC3CCCc4ccccc43)c2)CC1 (configuration not stated)	0.0317
c1cnc(N2CCSCC2)nc1	-0.316
Cc1ccc(S(=O)(=O)N2CCN(c3cc4c(cc3[N+](=O)[O-])n(C)c(=O)n4C)CC2)cc1	-0.078
Cc1ccc(-c2cc(C(=O)N/N=C/C=C/c3ccco3)c3ccccc3n2)cc1C	2.64
CCCN(Cc1ccc(N(C)C)cc1)CC1CC1	-0.858
O=C(Cc1ccccc1)Nc1nc2ccccc2s1	0.548
COc1ccc(Nc2nc(C)cc(C)c2C#N)cc1	0.405
Cc1cc(C)nc(N2CCCC(C(=O)NCCc3ccc(F)cc3)C2)n1 (configuration not stated)	3.52 (active)
CC1=C(C)C(c2ccccc2)NC(=S)N1 (configuration not stated)	3.39 (active)
Cc1ccc(NC(=O)c2ccc(CSc3nnnn3C)cc2)cc1	-0.174
Cc1nc2c(C)cccc2cc1C(=O)N/N=C/c1cccnc1	-0.392
Cc1ccc(S(=O)(=O)NCCCNS(C)(=O)=O)cc1	0.0948
O=C(COc1ccc(Cl)cc1Cl)NNC(=S)Nc1ccc(F)cc1	7.82 (active)
CCOC(=O)C1=C(C)NC(=O)CC1c1ccccc1 (configuration not stated)	0.409
COc1ccc(CC(=O)Nc2cc(=O)n(C)c(=O)n2C)cc1	2.78
CCNC(=S)NNC(=O)c1cccs1	-0.146
CNC(=S)N/N=C(\C)c1ccc(C)c(C)c1	1.2
CN(C)C(=O)CN(c1ccc2c(c1)OCO2)S(C)(=O)=O	-0.0253

SMILES	z-score
CCc1cc(-c2n[nH]c(=S)n2CC(C)C)cs1	1.12
CCCNC(=O)CCC(=O)Nc1ncc(-c2ccc(C)cc2)n1C	-0.382
COC(=O)c1ccc(CSc2nc3c(cnn3-c3ccccc3)c(=O)[nH]2)o1	-0.686
CCCNC(=S)Nc1ccc(Oc2ccccc2)cc1	0.463
CCn1nnc(-c2ccccc2NC(=O)c2cc(OC)cc(OC)c2)n1	-0.139
O=C(CCCOc1ccc(Cl)cc1Cl)Nc1ccncc1	2.21
CC1=NN(C(=O)COc2ccccc2C)C(O)(c2ccc(Cl)cc2)C1 (configuration not stated)	-0.867
O=C1OCCC1Sc1nnc(-c2ccccc2)o1 (configuration not stated)	-0.134
COCCn1c(=S)[nH]c2cc(C(=O)N3CCN(c4ccccc4OC)CC3)ccc2c1=O	-0.495
Cc1ccc(N2C(=O)c3n[nH]c(C)c3C2c2ccccn2)cc1 (configuration not stated)	-0.326
N#CC1(Cc2ccc(Cl)cc2)c2ccccc2C=CN1C(=O)c1ccccc1 (configuration not stated)	-0.14
COc1ccc(Oc2coc3cc(OC(=O)N4CCOCC4)ccc3c2=O)cc1	-0.0315
Nc1nc(SCC(=O)N2CCCC2)[nH]c(=O)c1NC(=O)c1ccco1	0.975
COC(=O)C(NC(=O)c1ccccc1Cl)(Nc1ncc(S(=O)(=O)c2ccc([N+](=O)[O-])cc2)s1)C(F)(F)F (configuration not stated)	-0.242
COc1ccc(C2C(C(N)=O)=C(C)Nc3nc(-c4ccccc4OC)nn32)cc1OC (configuration not stated)	0.317
CC1(C)CC(=O)c2cn3nc(C(F)(F)F)nc3nc2C1	-0.129
c1ccc2cc(CN3CCOCC3)ccc2c1	0.71
COc1ccc(N(C(=O)Cc2cccs2)C(C(=O)NC2CCCCC2)c2cccn2C)cc1 (configuration not stated)	-0.0427
CSc1nnc2n(Cc3ccccc3)c(=O)c3c4c(sc3n12)COC(C(C)C)C4 (configuration not stated)	-0.311
CC(=O)NC1(C(F)(F)F)NC(=O)N(C2CCCCC2)C1=O (configuration not stated)	-0.137
COc1ccc(/C=N/n2c(=O)[nH]c3c([nH]c4ccc(C)cc43)c2=O)cc1CN1CCOCC1	-0.0345
CN(Cc1nc2ccccc2c(=O)[nH]1)c1ccccc1	-0.0308
COC(=O)CSc1nc2ncccc2[nH]1	2.69
Cc1cc(Cl)ccc1NC(=S)NCc1ccccc1Cl	0.000558

SMILES	z-score
O=C(c1ccco1)N1CCN(Cc2nc3ccccc3c(=O)n2-c2ccc(F)cc2)CC1	0.209
Clc1ccc(-c2cc(CSc3cccc(Cl)c3)on2)cc1	-0.234
N/C(=N\OC(=O)CSc1ccccc1)c1cccc([N+](=O)[O-])c1	-0.477
CC(C)Cc1cc(C(=O)Nc2sc3c(c2C#N)CCC3)no1	1.32
CN1CCN(S(=O)(=O)c2cccc(S(=O)(=O)c3ccc(Cl)c(Cl)c3)c2)CC1	1.26
Cc1c(/C=N/NC(N)=O)c2ccccn2c1C(=O)c1ccc(F)cc1	-0.327
Cc1ccc(S(=O)(=O)N2CCN(C(=O)N(c3ccccc3)c3ccccc3)CC2)cc1	-0.559
CC1=C(n2nnc3ccccc32)C(c2ccccc2)C(C#N)=C(N)O1 (configuration not stated)	3.38 (active)
COc1ccc(CCNC(=O)c2nonc2N)cc1	-0.242
NC(=S)N/N=C/c1ccccc1	0.103
Cc1cc(NC(=S)NC(=O)c2ccccc2)ccc1-c1cc2ccccc2oc1=O	-0.165
O=C(Nc1nc(-c2ccccc2)cs1)c1cccs1	-0.61
C/C(=N\NC(=O)COc1ccc(C)cc1C(C)C)c1ccc(-n2ccnc2)cc1	2.53
COC(=O)c1ccc(C(=O)OC)c(NC(=O)COC(=O)C23CC4CC(CC(O)(C4)C2)C3)c1	-1.04
COc1ccc(C(=O)NC(=S)NNC(=O)CCc2ccccc2)cc1	3.38 (active)
CCN1CCN(CCn2c(=S)[nH]c3ccccc3c2=O)CC1	0.66
CC1(C)CC(=O)C2=C(C1)NC(=O)CC2c1ccc(F)cc1 (configuration not stated)	-0.481
N=c1c2c(-c3ccccc3)c(-c3ccccc3)n(Cc3ccccc3)c2ncn1CCO	0.392
Cc1cc(NC(=O)CSc2nnc(-c3ccco3)o2)no1	0.184
CCOc1ccc(C(C)=O)cc1N1C(=O)C2C3C=CC(O3)C2C1=O (configuration not stated)	-0.01
CCN(CC)c1ccc2cc(-c3nnc(-c4ccc(Br)cc4)o3)c(=O)oc2c1	-4 (active)
CCn1c(-c2csc3c2CCC(C)C3)n[nH]c1=S (configuration not stated)	1.49
O=C(Nc1cnn(C23CC4CC(CC(C4)C2)C3)c1)c1cc(-c2ccccc2)on1	0.107
CCc1ccc2[nH]c(=O)c(CN(CCN(C)C)C(=O)Nc3ccccc3)cc2c1	-0.0486
